Results published in PubChem BioAssay.
Activity calls are given as the source filed them.

Tests used:
[1] = test system: Human papillomavirus type 1a protein E7 (residues 44-93); experiment: HPV1a E7 fragment binders on microarrays, primary screen, biochemical, small-molecule microarray, residues 44-93, 635 nm fluorescence (AID 1108); conditions: small-molecule microarray binding, fluorescence 635 nm; higher = more signal;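 also: E7 fragment applied at 1 µg/mL in TBST for 1 h at 4 C; score combines spot fluorescence with its signal to noise ratio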
[2] = modulators of HCV replicon luciferase signal, primary screen, HCV replication inhibitor project, Huh7 cells, luciferase reporter (AID 1109); conditions: 48 h, higher = more signal;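 also: huh7 hepatoma cells harbouring a luciferase neomycin HCV replicon reporter; luciferase luminescence as measure of HCV replicon replication; test concentration not given here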
[3] = target: Left-right determination factor 2 (Homo sapiens) (UniProt O00292); experiment: LEFTY2 binders on small-molecule microarrays, primary screen, biochemical, small-molecule microarray, 635 nm fluorescence scan (AID 1110); conditions: LEFTY2 binding, higher = more signal
[4] = target: Calmodulin-1 (Homo sapiens) (UniProt P0DP23); experiment: CALM1 binders on microarrays, EGTA buffer, profiling panel, biochemical, small-molecule microarray, Cy5-labelled CALM1 (AID 1111); conditions: Cy5-CALM1 binding fluorescence, higher = more signal;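 also: labelled calmodulin applied in Tris saline Tween buffer holding calcium plus EGTA and DTT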
[5] = target: Calmodulin-1 (Homo sapiens) (UniProt P0DP23); experiment: calcium-bound CALM1 binders on microarrays, profiling panel, artefact control for SMM control-protein annotation, biochemical, small-molecule microarray, Cy5-labelled CALM1, plus calcium (AID 1112); conditions: Cy5-CALM1 binding fluorescence, higher = more signal;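 also: score merges spot fluorescence with signal to noise from triplicate slides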
[6] = small-molecule microarray binders of probe aWnt5a, primary screen, biochemical, biotinylated probe, 635/667 nm fluorescence (AID 1113); conditions: higher = more signal;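 also: score merges 667 nm fluorescence intensity with signal-to-noise per printed feature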
[7] = small-molecule microarray binders of probe aShh, primary screen, biochemical, biotinylated probe, 635/667 nm fluorescence (AID 1114); conditions: higher = more signal;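 also: probe is biotin-labelled aShh protein from a stem cell growth factor screen; measures binding of labelled protein to compounds printed on the slide; score merges feature fluorescence at 667 nm with signal-to-noise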
[8] = small-molecule microarray binders of probe aNog, primary screen, biochemical, biotinylated probe, 635/667 nm fluorescence (AID 1115); conditions: higher = more signal;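 also: probe is biotinylated aNog protein used at 0.15 µg/mL for 1 h at 4 C; z-score combines 667 nm fluorescence of each spot with its signal to noise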
[9] = target: Torsin-1A-interacting protein 1 (Homo sapiens) (UniProt Q5JTV8); experiment: LAP1 binders from COS7 cell lysate, primary screen, small-molecule microarray, 635/667 nm fluorescence (AID 1116); conditions: COS7-hLAP1 lysate binding, 635 nm fluorescence, higher = more signal
[10] = target: Alpha-bungarotoxin (Bungarus multicinctus) (UniProt P60615); experiment: alpha-bungarotoxin binders on microarray, profiling panel, artefact control for SMM control protein annotation, biochemical, small-molecule microarray, Alexa647 label, 635/667 nm fluorescence (AID 1117); conditions: alpha-BTX-A647 binding fluorescence, higher = more signal
Albumin (Bos taurus) = Albumin (Bos taurus) (UniProt P02769); experiment: bovine serum albumin binders on microarray, profiling panel, artefact control for SMM control protein annotation, biochemical, small-molecule microarray, Alexa647 label, 635/667 nm fluorescence (AID 1118); conditions: BSA-A647 binding, fluorescence 635 nm, higher = more signal;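 also: score merges 667 nm emission intensity and signal-to-noise per printed compound spot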
[11] = small-molecule microarray binders of probe aXIP, primary screen, biochemical, NeuroSMM set, 635/667 nm fluorescence (AID 1119); conditions: higher = more signal, called active from +8 up or from −8 down;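 also: probe is the protein aXip251-270 applied at 1 µg/mL to compound-printed slides; binding of probe to printed compounds measured as 667 nm fluorescence plus signal to noise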
[12] = small-molecule binders of probe aNOTCH3, primary screen, biochemical, small-molecule microarray, 635/667 nm fluorescence (AID 1120); conditions: higher = more signal;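 also: probe is a biotin-tagged antibody raised against NOTCH3 rather than NOTCH3 protein; score merges spot fluorescence near 667 nm with spot signal to noise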
[13] = small-molecule binders of probe aNOTCH2, primary screen, biochemical, small-molecule microarray, 635/667 nm fluorescence (AID 1121); conditions: higher = more signal;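 also: score merges feature fluorescence read at 667 nm with its signal to noise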
[14] = target: Carbonic anhydrase 2 (Homo sapiens) (UniProt P00918); experiment: CAII small-molecule binders, profiling panel, biochemical, small-molecule microarray, Alexa647-labelled CAII (AID 1122); conditions: CAII-A647 binding fluorescence, higher = more signal
[15] = COS7 lysate on small-molecule microarray, probe aHis, 635 nm (AID 1123); conditions: COS7 cell lysate, fluorescence, higher = more signal;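 also: z-score combines 667nm fluorescence intensity with signal-to-noise per printed compound spot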
[16] = compound binding in COS7 lysate, probe aLAP1, primary screen, cell lysate, small-molecule microarray (AID 1124); conditions: probe aLAP1, fluorescence, higher = more signal;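 also: lysate comes from COS7 cells expressing LAP1 and is applied at 0.3 µg/mL; score merges spot fluorescence near 667 nm with signal-to-noise over triplicate slides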
Sam68 (KHDRBS1) = experiment: Sam68 small-molecule binders, primary screen, biochemical, small-molecule microarray, 635 nm fluorescence (AID 1125); conditions: small-molecule microarray binding, higher = more signal;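 also: score merges 667 nm channel intensity with signal to noise over triplicate slides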
[17] = test system: Chordin-like protein 2 (CHRDL2); experiment: CHRDL2 small-molecule binders, primary screen, biochemical, small-molecule microarray, 635 nm fluorescence (AID 1126); conditions: small-molecule microarray binding, fluorescence 635 nm; higher = more signal;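 also: printed compound slides probed with Chrdl2 protein at 4 µg/mL for 1 h at 4 C; score merges 667 nm emission intensity with signal to noise over three replicate slides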
[18] = target: Concanavalin-A (Canavalia ensiformis) (UniProt P02866); experiment: ConA small-molecule binders, primary screen, artefact control for SMM control protein annotation, biochemical, small-molecule microarray, Alexa647 label, 635 nm (AID 1127); conditions: ConA-A647 binding fluorescence, higher = more signal;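 also: z combines 667 nm emission intensity with signal-to-noise across three replicate slides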
Concanavalin-A (Canavalia ensiformis), sequence (P02866 whole entry, looked up): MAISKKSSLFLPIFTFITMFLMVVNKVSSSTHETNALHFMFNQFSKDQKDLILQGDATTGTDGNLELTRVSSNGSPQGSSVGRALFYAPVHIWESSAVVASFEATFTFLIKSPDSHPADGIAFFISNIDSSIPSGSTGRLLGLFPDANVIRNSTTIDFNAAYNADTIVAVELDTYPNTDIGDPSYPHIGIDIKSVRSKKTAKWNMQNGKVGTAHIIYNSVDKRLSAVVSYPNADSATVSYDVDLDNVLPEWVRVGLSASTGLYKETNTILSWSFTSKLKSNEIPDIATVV

Albumin (Bos taurus), sequence (P02769 whole entry, looked up): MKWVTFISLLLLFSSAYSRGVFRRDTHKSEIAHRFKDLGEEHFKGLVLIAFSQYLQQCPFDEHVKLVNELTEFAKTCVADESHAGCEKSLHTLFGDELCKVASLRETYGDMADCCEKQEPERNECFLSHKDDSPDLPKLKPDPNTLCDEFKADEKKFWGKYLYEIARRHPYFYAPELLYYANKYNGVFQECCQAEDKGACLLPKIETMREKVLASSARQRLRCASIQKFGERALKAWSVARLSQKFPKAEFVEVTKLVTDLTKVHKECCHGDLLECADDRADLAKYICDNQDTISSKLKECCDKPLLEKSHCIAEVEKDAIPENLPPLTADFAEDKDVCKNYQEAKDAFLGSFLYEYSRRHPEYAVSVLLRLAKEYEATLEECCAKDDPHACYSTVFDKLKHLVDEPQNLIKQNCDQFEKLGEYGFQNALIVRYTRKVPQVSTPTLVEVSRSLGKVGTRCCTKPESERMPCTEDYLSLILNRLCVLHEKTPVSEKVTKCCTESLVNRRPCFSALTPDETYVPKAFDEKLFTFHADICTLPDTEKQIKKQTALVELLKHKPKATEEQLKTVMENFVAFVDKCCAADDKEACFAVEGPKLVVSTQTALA
Left-right determination factor 2 (Homo sapiens), sequence (O00292 whole entry, looked up): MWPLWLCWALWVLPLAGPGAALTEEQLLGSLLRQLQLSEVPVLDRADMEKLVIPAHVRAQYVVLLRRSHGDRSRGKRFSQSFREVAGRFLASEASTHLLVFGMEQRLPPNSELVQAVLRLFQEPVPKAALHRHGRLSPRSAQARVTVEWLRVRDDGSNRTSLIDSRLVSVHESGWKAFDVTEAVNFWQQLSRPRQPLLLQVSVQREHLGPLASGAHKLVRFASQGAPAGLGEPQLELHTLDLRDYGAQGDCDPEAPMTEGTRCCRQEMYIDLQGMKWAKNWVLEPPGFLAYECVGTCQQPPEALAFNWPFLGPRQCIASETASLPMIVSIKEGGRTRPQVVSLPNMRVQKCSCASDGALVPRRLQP
Torsin-1A-interacting protein 1 (Homo sapiens), sequence (Q5JTV8 whole entry, looked up): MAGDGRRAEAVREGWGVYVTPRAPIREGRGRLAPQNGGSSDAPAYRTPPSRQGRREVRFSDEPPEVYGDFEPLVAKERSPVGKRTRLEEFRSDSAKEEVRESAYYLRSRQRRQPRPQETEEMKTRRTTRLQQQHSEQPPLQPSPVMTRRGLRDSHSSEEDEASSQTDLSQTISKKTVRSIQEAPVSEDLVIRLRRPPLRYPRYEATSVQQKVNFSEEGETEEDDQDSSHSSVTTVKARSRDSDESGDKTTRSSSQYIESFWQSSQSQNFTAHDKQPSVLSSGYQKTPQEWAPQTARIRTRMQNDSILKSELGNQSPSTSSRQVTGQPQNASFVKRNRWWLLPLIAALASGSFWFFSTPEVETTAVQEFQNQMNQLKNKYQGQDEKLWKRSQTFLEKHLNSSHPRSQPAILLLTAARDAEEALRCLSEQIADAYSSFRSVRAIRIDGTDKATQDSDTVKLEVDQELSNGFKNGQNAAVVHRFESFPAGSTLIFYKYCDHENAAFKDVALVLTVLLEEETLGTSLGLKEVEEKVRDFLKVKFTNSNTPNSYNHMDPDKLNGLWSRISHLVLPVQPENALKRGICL
Alpha-bungarotoxin (Bungarus multicinctus), sequence (P60615 whole entry, looked up): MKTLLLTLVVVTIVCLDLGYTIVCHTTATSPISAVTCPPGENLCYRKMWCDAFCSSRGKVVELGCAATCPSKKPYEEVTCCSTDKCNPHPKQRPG

SMILES	composite z-score [1]	z-score [2]	composite z-score [3]	composite z-score [4]	composite z-score [5]	composite z-score [6]	composite z-score [7]	composite z-score [8]	composite z-score [9]	composite z-score [10]	composite z-score (Albumin (Bos taurus))	composite Z-score [11]	composite z-score [12]	composite z-score [13]	composite z-score [14]	composite z-score [15]	composite z-score [16]	composite z-score (Sam68 (KHDRBS1))	composite z-score [17]	composite z-score [18]
CCCCCCCCCC(O)C1C=CC2C(=O)N(c3ccccc3)C(=O)C2N1Nc1cc(OC)c(OC)c(OC)c1 (stereo not given)	0.903	-2.58	-1.12	1.01	1.03	-0.0685	0.239	0.641	0.559	0.774	0.168	0.182 (inactive)	-0.0751	-0.14	0.528	2.25	-0.354	0.683	-0.919	0.932
O=C1N(CCS(=O)(=O)c2ccccc2)c2ccccc2[C@H]2OC(c3ccc(OCCCO)cc3)=N[C@@]12Cc1ccccc1	0.474	-0.733	0.949	1.27	0.517	0.0101	0.337	-0.0321	2.03	1.66	-0.154	1.47 (inactive)	0.146	0.087	0.555	2.93	0.991	1.29	1.4	1.14
CCOC(=O)C=Cc1cccc(C)c1O	-0.377	0.717	0.111	-0.122	-0.335	-0.1	-0.0769	-0.288	0.0897	0.11	-0.268	-0.352 (inactive)	-0.0881	-0.114	0.422	-0.15	0.514	-0.0261	-0.0961	0.0646
CCCCC(CC)C(O)C1C=CC2C(=O)N(C)C(=O)C2N1Nc1ccccc1 (stereo not given)	1.4	-0.813	-0.303	1.29	0.583	-0.0721	0.0181	0.558	0.466	1.34	0.928	0.576 (inactive)	0.0934	-0.0804	0.655	1.99	0.245	1.31	-0.113	0.586
COC(=O)C1=CC(CCCO)=CC(c2ccc(CN3CCCC3)cc2)N(Cc2cccc(OC(F)(F)F)c2)C=C1C(=O)OC (stereo not given)	1.38	-1.18	0.0706	2.08	0.695	-0.172	-0.0953	0.947	2.1	1.89	0.996	0.29 (inactive)	0.133	-0.0502	0.387	2.21	0.612	1.3	-0.551	1.11
O=c1cccc(-c2ccc([N+](=O)[O-])cc2)o1	0.79	-0.885	0.37	-0.273	-0.389	0.0775	0.199	-0.208	1.11	0.38	-0.293	0.46 (inactive)	0.0692	-0.154	0.365	0.403	0.633	0.795	0.075	-0.549
COC(=O)C1(CC(C)C)C=C2C(=C(c3ccccc3)C(=O)C2C)CN1 (stereo not given)	-0.518	-1.33	-0.844	-0.0555	0.358	0.554	0.538	0.689	1.09	-0.194	0.581	0.465 (inactive)	1.31	0.54	0.502	2.15	0.407	-0.213	-0.521	-0.991
COC(=O)C1=CC(CCCO)=CC(c2cccs2)N(Cc2cccc(OC(F)(F)F)c2)C=C1C(=O)OC (stereo not given)	0.91	-1.88	0.151	2.05	0.804	-0.0194	0.0121	0.145	2.41	1.02	0.935	0.387 (inactive)	0.208	0.224	0.834	1.93	0.718	1.3	-0.413	1.13
COCCOC(=O)N1C(=O)[C@@]2(c3cc(C#CC4=CCCCC4)ccc31)[C@H](c1ccccc1OCCO)N1[C@H](c3ccccc3)[C@H](c3ccccc3)OC(=O)[C@H]1[C@@H]2C(=O)NC[C@H](O)c1ccccc1	1.4	-3.19	0.869	1.04	0.213	0.0839	0.0081	-0.939	0.978	1.64	-0.185	0.511 (inactive)	0.463	-0.118	0.409	1.53	0.661	1.3	0.715	1.14
CS(=O)(=O)CCOC(=O)C1=CC(c2ccc(CO)cc2)=CC(C2CC2)N(Cc2sc3ccccc3c2Cl)C=C1C(=O)OCCS(C)(=O)=O (stereo not given)	0.491	-1.7	0.815	0.0782	0.0677	-0.0685	0.199	0.611	0.702	1.89	0.52	0.42 (inactive)	0.029	-0.0839	0.815	0.737	0.55	1.03	0.802	1.11
CC(=O)NCCCC[C@@H]1NC(=O)[C@@H]2C[C@H](C(=O)NCCCCCN)[C@H](c3cccc(OCCO)c3)N2C1=O	0.794	-0.0844	0.736	1.09	0.634	0.0546	0.663	0.489	1.03	1.16	0.379	0.36 (inactive)	0.324	0.0181	0.697	0.812	0.0312	0.803	0.56	1.11
COc1ccc(CCNC(=O)[C@@]2(Sc3ccc(C)cc3)CC(=O)N(Cc3ccccc3C(F)(F)F)[C@@H]2c2ccc(CO)cc2I)cc1	0.497	-2.42	-1.5	0.138	0.14	-0.0792	-0.0849	0.924	0.357	1.73	0.589	-0.0511 (inactive)	-0.357	0.102	0.759	2.09	-0.0867	-0.3	-0.865	-0.71
